Data on 17 compounds can be found in PubChem BioAssay (NCI).

Some test systems named below: T-47D breast; BT-549 breast; MDA-MB-435 melanoma; SW-620 colon; MCF7 breast; HCT-116 colon; KM12 colon; HCC-2998 colon.
Common to all, as to test: NCI-60 one-dose screen, 48 h (100 = growth as untreated, 0 = no growth, -100 = all killed)
Common to all, as to conditions: 10 µM unless noted

This is part of a sample that, as a whole, favours compounds with a hit. Of some 83,000 tested, about 20% had one in any assay.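 Negative percent growth values reflect cell death: -40 means 40% of the cells present at the start died, and -100 means all died.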 Unmarked numbers belong to inactive results. Activity calls are given as the source filed them. How the source made its calls: active means growth percent below 10; inactive means the rest.

In the case of `Cc1ccc2[nH]c(=S)n(-c3ccc(S(=O)(=O)Nc4ccc(Cl)nn4)cc3)c(=O)c2c1`, the growth is 96.7% in the experiment with T-47D breast; 83.3% in the experiment with BT-549 breast; 102% in the experiment on MDA-MB-435 melanoma; 96.2% with SW-620 colon; 95% in the experiment with MCF7 breast; 39.7% with HCT-116 colon. For the same compound, in the experiment with KM12 colon, the growth is 104%.

In the case of `COc1cc(NCC(C)(O)CN(CC(C)C)CC(C)C)c2nc(C)ccc2c1` (stereo not drawn), the growth is 7.65% (active) in the experiment with T-47D breast; 92.4% in the experiment with BT-549 breast; 102% with MDA-MB-435 melanoma; 86.5% with SW-620 colon; -46.1% (active) in the experiment on MCF7 breast; 66.3% in the experiment with HCT-116 colon. For the same compound, the growth with KM12 colon is 63.2%.

Consider `COc1cccc(CNCCN2C(=O)c3ccc4c5c(ccc(c35)C2=O)C(=O)N(CCNCc2cccc(OC)c2)C4=O)c1`, for which the growth with T-47D breast was 97.4%; with BT-549 breast, 96.1%; in the experiment on MDA-MB-435 melanoma, 118%; in the experiment on SW-620 colon, -33% (active); in the experiment with MCF7 breast, 9.83% (active); with HCT-116 colon, -41.6% (active). Further, the growth in the experiment on KM12 colon was 82.4%.

With `O=[N+]([O-])c1cccc(-c2nc(-c3ccc(Cl)cc3Cl)cn2-c2ccccc2)c1`, the growth was 15.6% in the experiment on T-47D breast; 176% with BT-549 breast; -39.5% (active) with MDA-MB-435 melanoma; -52.4% (active) with SW-620 colon; 20.7% in the experiment with MCF7 breast; -93.2% (active) in the experiment on HCT-116 colon. The growth in the experiment with KM12 colon is -64.4% (active).

For `C[C@H]1[C@H](C)CC[C@]2(CO)CC[C@]3(C)C(=CC[C@@H]4[C@@]5(C)Cc6c([nH]c7ccccc67)C(C)(C)[C@@H]5CC[C@]43C)[C@H]12`, the growth in the experiment on T-47D breast was 68.3%; with BT-549 breast it was 85.2%; in the experiment with MDA-MB-435 melanoma it was 90.3%; in the experiment on SW-620 colon, 96.2%; in the experiment with HCT-116 colon it was 61.5%; with HCC-2998 colon it was 86%. Also, the growth in the experiment on KM12 colon was 73.8%.

Regarding `O=C(Nc1ccc2ncnc(Nc3ccc(Oc4cccc(F)c4)c(Cl)c3)c2c1)c1ccc(CN2CCOCC2)cc1`, the growth in the experiment on T-47D breast was -9.3% (active); with BT-549 breast, 19.9%; in the experiment on MDA-MB-435 melanoma, 22%; in the experiment with SW-620 colon, 38.7%; with MCF7 breast it was 10.5%; in the experiment with HCT-116 colon it was 13.7%. Also, the growth in the experiment on KM12 colon is 24.6%.

As to `COc1cc2nc(Cc3ccc(C)cc3)[nH]c(=O)c2cc1OC`, the growth in the experiment on T-47D breast is 107%; with BT-549 breast it was 229%; in the experiment on MDA-MB-435 melanoma, 119%; in the experiment with SW-620 colon, 101%; with MCF7 breast, 104%; with HCT-116 colon it was 117%. In the experiment on KM12 colon, the growth was 109%.

With `O=CNc1cc(Cl)cc(Cl)c1`, the growth in the experiment with T-47D breast is 100%; in the experiment with BT-549 breast, 99.4%; with MDA-MB-435 melanoma, 107%; with SW-620 colon, 103%; with MCF7 breast, 98.3%; in the experiment on HCT-116 colon it was 100%. In the experiment on KM12 colon, the growth was 101%.

As to `CC(=O)Nc1ccc(C(=O)Nc2cc(-c3ccccc3)ccc2N)cc1`, the growth was 66% with T-47D breast; 102% in the experiment on BT-549 breast; 60.1% in the experiment with MDA-MB-435 melanoma; 59.3% with SW-620 colon; 50.1% in the experiment with HCT-116 colon; 90.7% in the experiment with HCC-2998 colon.

As to `C#CCn1cc(C=C2C(=O)NC(=S)NC2=O)c2cc(Cl)ccc21`, the growth is 76.6% in the experiment on T-47D breast; 24.6% in the experiment with BT-549 breast; 15% with MDA-MB-435 melanoma; -27.5% (active) in the experiment with SW-620 colon; 10.6% in the experiment on MCF7 breast; 2.51% (active) in the experiment on HCT-116 colon. For the same compound, the growth with KM12 colon was 14.4%.

For the compound `O=C(Nc1cccc(Cl)c1)c1cc(Cl)ccc1O`, the growth with T-47D breast was -11.9% (active); with BT-549 breast it was -6.47% (active); in the experiment with MDA-MB-435 melanoma it was 5.73% (active); in the experiment on SW-620 colon, 6.44% (active); with MCF7 breast it was 4.21% (active); in the experiment with HCT-116 colon it was 6.01% (active). In addition, the growth with KM12 colon is 5.13% (active).

`COC(=O)N[C@H]1CCc2cc(OC)c(OC)c(OC)c2-c2ccc(SC)c(=O)cc21`: the growth in the experiment on T-47D breast was 50.2%; in the experiment on BT-549 breast, -4.09% (active); with MDA-MB-435 melanoma it was -29.5% (active); with SW-620 colon it was 16.9%; with MCF7 breast it was 14.7%; with HCT-116 colon it was 5.32% (active). For the same compound, the growth in the experiment on KM12 colon was 1.21% (active).

As to `CSc1nc(O)c(-c2ccccc2)c(=O)[nH]1`, the growth is 100% in the experiment with T-47D breast; 103% with BT-549 breast; 101% in the experiment with MDA-MB-435 melanoma; 98.8% in the experiment on SW-620 colon; 96.3% with MCF7 breast; 99.4% with HCT-116 colon. For the same compound, the growth in the experiment on KM12 colon was 103%.

As for `CN(C)C(=O)c1cc2cnc(Nc3ccc(-c4csc5c(=O)cc(N6CCOCC6)oc45)cc3)nc2n1C1CCCC1`, the growth with T-47D breast is -4.72% (active); in the experiment with BT-549 breast, -79.1% (active); with MDA-MB-435 melanoma it was -38.7% (active); in the experiment with SW-620 colon it was -45.6% (active); with HCT-116 colon, -29.2% (active); in the experiment on HCC-2998 colon it was -44.6% (active). In addition, the growth with KM12 colon was -86.9% (active).

Turning to `Cc1ccc(-c2csc(/N=C3\C(=O)Nc4ccccc43)n2)cc1`, the growth in the experiment with T-47D breast is 20%; with BT-549 breast it was 23.6%; with MDA-MB-435 melanoma it was 12.9%; with SW-620 colon, 19.4%; with MCF7 breast it was 6.92% (active); in the experiment on HCT-116 colon, 4.56% (active). Moreover, the growth with KM12 colon is 15.2%.

Consider `Nc1ccccc1NC(=O)c1ccc(CN2CCC/C(=C\c3cccc(Cl)c3)C2=O)cc1`, for which the growth in the experiment with T-47D breast was 32.4%; with BT-549 breast, -9.32% (active); in the experiment with MDA-MB-435 melanoma, 3.87% (active); in the experiment on SW-620 colon, 23.9%; with MCF7 breast, 8.72% (active); in the experiment with HCT-116 colon, 6.06% (active). Besides, in the experiment with KM12 colon, the growth was 4.58% (active).

Regarding `COc1ccc(C(=O)/C=C/c2ccc(OCc3ccccc3)c(OC)c2)cc1OC`, the growth in the experiment on T-47D breast was 47.4%; in the experiment on BT-549 breast, 51.8%; with MDA-MB-435 melanoma it was 61%; with SW-620 colon, 12.9%; in the experiment on MCF7 breast it was 22.5%; in the experiment on HCT-116 colon, 18.2%. The growth in the experiment on KM12 colon is 36.5%.
